Screening results as filed in PubChem.
FLuc counter – inhibits or activates purified firefly luciferase, miR-21 counter-screen; purified FLuc, Km substrates, luminescence inhibition; Potency, µM (doses to about 57.5 µM), without a hit: at the highest dose activity change, negative = inhibition, hits mostly inhibitors; AID 588342; P08659; hit rate 6.9% among 360,000;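 further: plate controls were vehicle for no effect and reference inhibitor for full effect; nearly all actives have a fitted effect of over 55% in size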
Target sequence (P08659 whole entry, looked up): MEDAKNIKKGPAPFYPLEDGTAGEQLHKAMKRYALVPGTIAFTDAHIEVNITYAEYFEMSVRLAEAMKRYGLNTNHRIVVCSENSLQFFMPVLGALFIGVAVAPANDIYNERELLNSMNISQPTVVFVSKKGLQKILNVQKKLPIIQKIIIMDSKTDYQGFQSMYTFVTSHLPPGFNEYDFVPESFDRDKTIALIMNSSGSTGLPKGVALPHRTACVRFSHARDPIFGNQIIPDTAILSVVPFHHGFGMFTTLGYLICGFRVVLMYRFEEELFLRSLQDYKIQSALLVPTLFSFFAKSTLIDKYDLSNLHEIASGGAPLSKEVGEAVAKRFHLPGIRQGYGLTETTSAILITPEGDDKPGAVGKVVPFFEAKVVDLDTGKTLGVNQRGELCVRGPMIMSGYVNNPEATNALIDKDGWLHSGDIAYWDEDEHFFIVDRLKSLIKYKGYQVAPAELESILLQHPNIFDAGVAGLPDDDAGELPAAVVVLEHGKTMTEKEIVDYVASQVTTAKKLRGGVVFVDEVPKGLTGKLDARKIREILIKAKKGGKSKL
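Biochemical qHTS of compounds, final roughly 60 µM downward over six points, against 10 nM purified firefly luciferase using Km concentrations of substrates (10 uM D-luciferin, 10 uM ATP) in Tris acetate pH 7.5 buffer; luminescence output.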
ELG1 genotox – genotoxicity induction in ELG1-luciferase HEK293T cells; hit rate 1.3% among 330,000; Potency, µM (series often up to 46 µM), for the others: at the highest dose activity change, positive = activation, usual class: activators; HEK293T ELG1-luciferase reporter, luminescence, 16 h; further: % of control where 0% means no effect; nearly all actives have a fitted effect of over 60% in size
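DMSO vehicle served as control against compound-treated ELG1-luciferase HEK293T cells; exposure lasted 16 hr at 37 °C and 5% CO2, followed by ONE-Glo luminescence detection after 30 min.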
Rab9 prom act – activators of Rab9 promoter; Huh7 Rab9 promoter-luciferase reporter, luminescence, 24 h; Potency, µM (highest dose often 9.22 µM), inactives show top-dose activation, negative = inhibition, actives largely listed as activators; hit rate 2.8% among 320,000; further: % of control where 0% means no effect; nearly all actives have a fitted effect of over 60% in size
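Rab9 promoter-driven luciferase in stably transfected Huh7 cells; 1500 cells/well rested 2 h, exposed to compound in DMSO for 24 h at 37 °C, 5% CO2. Luminescence read 10 min after adding luciferase reagent at ambient temperature.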
KinaseGlo FLuc – counter-screen: inhibitors of Kinase-Glo firefly luciferase | Q27757 | Potency, µM (titrated, usually from 38.3 µM), for the others: at the top dose activity change, negative = inhibition, hits mostly inhibitors | Kinase-Glo luciferase, ATP luminescence, 8 min | hit rate 0.28% among 200,000; further: on the % scale 0 is the no-effect control and ±100 the full control effect; nearly all actives have a fitted effect of over 60% in size
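Compounds were added to a substrate mix at pH 7.2 (50 mM imidazole, 10 uM ATP, within the enzyme's linear range), followed by Kinase-Glo detection reagent; luminescence was measured after 8 minutes at ambient temperature.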
NPC1 prom act – NPC1 promoter activation | Huh7 NPC1 promoter luciferase reporter, 24 h | Potency, µM (doses to about 9.22 µM), for the others: top-dose activation, hits mostly activators | hit rate 2.4% among 320,000; further: % of control where 0% means no effect; nearly all actives have a fitted effect of over 60% in size
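In 1536-well qHTS, Huh7 cells harboring an NPC1 promoter–luciferase construct received compound for 24 h; activation was quantified by luminescence following luciferase reagent addition.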
SMN2 splice enh – enhancers of SMN2 splice variant expression. hit rate 2.8% among 210,000. Potency, µM (series often up to 46.1 µM), for inactives: at the top dose activity change, positive = activation, usual class: activators. HEK293 SMN2-luciferase splicing reporter, luminescence, 30-36 h; further: % of control where 0% means no effect; nearly all actives have a fitted effect of over 55% in size
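HEK293 cells carry an SMN2 minigene-luciferase reporter in which exon 7 inclusion puts luciferase in frame. Cells were seeded at 2000 cells/well, attached for 10-12 hours, then exposed to compounds for 30-36 hours at 37C before ONE-Glo luminescence.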
Active calls of the source: *; [ ] = another dose, or the depositor's remark. Only some compounds are listed: those with a hit (about 7.5% of all), similar ones and a draw of the others. The call rests on the fitted dose curve; in most records, active means well fitted curve in the direction sought with a large enough effect; inconclusive means small, poorly fitted or top-dose-only effect, or another doubt; inactive means no such curve, though single readings can be large; an effect the other way counts as inactive or inconclusive. Potency means the concentration at half of the fitted maximal effect.

Results for O=C(/C=C\c1ccccc1[N+](=O)[O-])Nc1ccccc1 ?
FLuc counter: 10.7µM*; ELG1 genotox: inconclusive; Rab9 prom act: 2µM*; KinaseGlo FLuc: -5.1%; NPC1 prom act: inconclusive; SMN2 splice enh: 17.8µM*

What do the screens show for `CCCCC12CN3CC(C)(CN(C1)C3c1c[nH]c3ccccc13)C2=O` (stereo not given)?
FLuc counter: -3.3%; SMN2 splice enh: -6.4%

What do the screens show for `CCOc1ccccc1-c1cc(C(=O)N/N=C/c2ccc(O)c(OC)c2)c2ccccc2n1`?
FLuc counter: -4.7%; ELG1 genotox: -14.0%; Rab9 prom act: 2.8%; KinaseGlo FLuc: 11.6%; NPC1 prom act: 0.3%; SMN2 splice enh: 25.1µM*

How did COCC(=O)NNC(=O)c1ccccc1OC do in these assays?
FLuc counter: -4.7%; ELG1 genotox: -0.6%; Rab9 prom act: -3.2%; KinaseGlo FLuc: -1.4%; NPC1 prom act: -2.5%; SMN2 splice enh: -9.3%

How did CCOc1ccccc1NC(=O)Cn1c(=O)n(Cc2ccccc2)c(=O)c2cccnc21 do in these assays?
FLuc counter: -5.6%; SMN2 splice enh: 10.7%

Results for CCCNC(=O)C1CCC(Cn2c(=O)c3sccc3n(CC(=O)N3CCCC(C)C3)c2=O)CC1 (stereo not given) ?
FLuc counter: 3.1%

Results for Cc1cc(Cl)ccc1OCCCC(=O)OCC(N)=O ?
FLuc counter: 26.9µM*; ELG1 genotox: 0.8%; Rab9 prom act: -12.2%; KinaseGlo FLuc: -0.3%; NPC1 prom act: -7.4%; SMN2 splice enh: 17.3%

How did CCCC(=O)Nc1ccc2nc(SCc3ccc(C)cc3)sc2c1 do in these assays?
FLuc counter: 3.5%

What do the screens show for `CCc1ccc(C(=O)NNC(=O)c2cccc(N3C(=O)CCC3=O)c2)cc1`?
FLuc counter: 10.7µM*; ELG1 genotox: 4.3%; Rab9 prom act: -2.4%; NPC1 prom act: -2.4%

What do the screens show for `Cc1ccc(CNC(=O)COC(=O)c2cc3c(s2)CCC(C)C3)cc1` (stereo not given)?
FLuc counter: 10.5%; ELG1 genotox: 2.2%; Rab9 prom act: -4.2%; NPC1 prom act: -2.1%

Results for O=C(c1ccco1)N1N=C(c2ccc(Cl)cc2)CC1c1ccco1 (stereo not given) ?
FLuc counter: inconclusive; ELG1 genotox: -2.0%; Rab9 prom act: -1.4%; NPC1 prom act: -1.5%

How did COC(=O)C1=C(C)NC(=O)C1(NC(=O)c1ccc(Cl)cc1)C(F)(F)F (stereo not given) do in these assays?
FLuc counter: -1.0%

Results for O=C(Nc1ccccc1OCc1cc(=O)n2ccccc2n1)Nc1ccccc1C(F)(F)F ?
FLuc counter: -1.3%

What do the screens show for `COc1cccc(CNC(=O)Cn2c(=O)oc3cc(S(=O)(=O)N4CCCC4)ccc32)c1`?
FLuc counter: -4.7%; SMN2 splice enh: -8.1%

What do the screens show for `COc1ccccc1NC(=S)NC(=O)/C=C/c1ccco1`?
FLuc counter: -14.5%; ELG1 genotox: -0.5%; Rab9 prom act: 3.1%; KinaseGlo FLuc: -4.3%; NPC1 prom act: -3.0%; SMN2 splice enh: 0.9%

Results for COc1ccc(CNc2nc(SCc3ccc(Cl)cc3)nc3ccccc23)cc1 ?
FLuc counter: -2.6%

Results for Brc1ccc(/C=N/c2nc3ccccc3n2CCN2CCOCC2)cc1 ?
FLuc counter: 23.9µM*; ELG1 genotox: 1.8%; Rab9 prom act: -0.9%; KinaseGlo FLuc: 2.1%; NPC1 prom act: -2.0%; SMN2 splice enh: 7.8%

How did CCOC(=O)C1CCN(C(=O)CSc2n[nH]c(-c3ccc(F)cc3)n2)CC1 do in these assays?
FLuc counter: -4.3%

How did Cc1ccccc1NC(=O)c1ccc2nc(Cc3ccccc3)oc2c1 do in these assays?
FLuc counter: 4.4%

Results for Oc1c(Cl)cc(Cl)cc1C=Nc1cc(C(F)(F)F)ccc1N1CCc2ccccc2C1 ?
FLuc counter: 1.9µM*; ELG1 genotox: inconclusive; Rab9 prom act: inconclusive; NPC1 prom act: inconclusive

How did CC(=O)N(OCc1ccccc1)[C@@H]1c2cc(C#N)ccc2OC(C)(C)[C@H]1O do in these assays?
KinaseGlo FLuc: -1.6%; SMN2 splice enh: -14.8%

Results for Cc1ccc(-c2nc3ccccc3n3nnnc23)cc1 ?
FLuc counter: -16.1%; ELG1 genotox: inconclusive; Rab9 prom act: 0.9%; KinaseGlo FLuc: 1.0%; NPC1 prom act: 2.0%; SMN2 splice enh: 12.6µM*

Results for Cc1ccc(C(=O)Nc2ccc(C(=O)OCc3cc(=O)n4c5c(sc4n3)CCCC5)cc2)cc1 ?
FLuc counter: -5.2%

How did COC(=O)c1ccc(COc2cccc(OC)c2)o1 do in these assays?
FLuc counter: inconclusive; ELG1 genotox: 23.1µM*; Rab9 prom act: -1.7%[1.84 µM]; KinaseGlo FLuc: -1.4%; NPC1 prom act: -4.7%; SMN2 splice enh: 1.8%

How did COc1ccc(/C=N/Nc2ccc(C(=O)O)cc2)cc1Br do in these assays?
FLuc counter: 0.675µM*; ELG1 genotox: inconclusive; Rab9 prom act: inconclusive; KinaseGlo FLuc: inconclusive; NPC1 prom act: inconclusive; SMN2 splice enh: -79.7%

How did COc1ccc(NC(=S)Nc2ccccc2OC)c(OC)c1 do in these assays?
FLuc counter: -12.3%; ELG1 genotox: 2.1%; Rab9 prom act: 2.0%; KinaseGlo FLuc: -1.4%; NPC1 prom act: -6.2%; SMN2 splice enh: -7.3%

How did COc1cccc(N2CCN(S(=O)(=O)c3ccc(-c4ccno4)cc3OC)CC2)c1 do in these assays?
FLuc counter: -1.5%

How did CCC(=O)Nc1nc2nc(-c3ccccc3)cc(=O)n2[nH]1 do in these assays?
FLuc counter: inconclusive; ELG1 genotox: 0.4%; Rab9 prom act: 7.0%; NPC1 prom act: 0.9%

Results for CCc1ccccc1-n1nnc(-c2nc(-c3ccccc3F)no2)c1C ?
FLuc counter: 1.2µM*

What do the screens show for `CCc1ccc(OCC2c3cc(OC)c(OC)cc3CCN2C(=O)COc2ccccc2)cc1` (stereo not given)?
FLuc counter: -1.7%

Results for Brc1ccc(-c2cn3c(n2)CCc2ccc4cccnc4c2-3)cc1 ?
FLuc counter: 13.5µM*; ELG1 genotox: -5.2%; Rab9 prom act: 4.0%; KinaseGlo FLuc: -1.4%; NPC1 prom act: 13.2%; SMN2 splice enh: -14.2%

What do the screens show for `CCn1nnc2cc(C(=O)Nc3cc(OC)cc(OC)c3)ccc21`?
FLuc counter: 16.9µM*; ELG1 genotox: inconclusive; Rab9 prom act: 24.5%; NPC1 prom act: 12.7%
